Reference: PubChem BioAssay (NCI)
Where “and” joins values, the source holds several entries; their conditions need not be identical. Equal entries are not always repeated. The panel holds about 79,000 compounds, 15% with a hit somewhere; the sample as a whole holds those more often. The source holds several records for some structures; these can differ, active in one and inactive in another. Calls of active or inactive are those of the source. Cut-off read from the data, not from the text of the source: active = growth inhibition above about 70%; inactive = the rest.

Legend:
[1] = NCI Yeast Anticancer Drug Screen. Data for the rad50 strain (AID 155);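 note: 0% = growth of vehicle-only cultures of the same strain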; details: S. cerevisiae rad50 strain growth inhibition; at 50.0 µM; stronger effect = higher value
Procedure, shortened: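 Yeast carrying a defined DNA repair defect were exposed to test compounds, and growth was compared with vehicle-treated controls to give percent inhibition.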

[2] = NCI Yeast Anticancer Drug Screen. Data for the mec2-1 strain (AID 157); details: S. cerevisiae mec2-1 strain, at 50.0 µM, stronger effect = higher value
Procedure, shortened: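 Mutant yeast (mec2-1) grown with compound; growth inhibition relative to vehicle control reported.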

[3] = NCI Yeast Anticancer Drug Screen. Data for the sgs1 mgt1 strain (AID 161);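 note: 0% = growth of cultures given vehicle only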; details: S. cerevisiae sgs1 mgt1 strain, at 50.0 µM, stronger effect = higher value
Procedure, shortened: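 This yeast growth screen uses a strain with defined DNA-repair lesions; compound-treated growth is compared with vehicle-treated growth.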

[4] = NCI Yeast Anticancer Drug Screen. Data for the cln2 rad14 strain (AID 165);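 note: 0% = growth equal to vehicle treated cultures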; details: S. cerevisiae cln2 rad14 strain, at 50.0 µM, stronger effect = higher value
Procedure, shortened: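 Readout is yeast growth inhibition versus vehicle-treated controls, using a strain with cln2 and rad14 alterations exposed to compound.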

[5] = NCI Yeast Anticancer Drug Screen. Data for the bub3 strain (AID 167); details: S. cerevisiae bub3 mutant strain, at 50.0 µM, stronger effect = higher value
Procedure, shortened: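 Compounds were applied to a genetically altered yeast strain carrying a cell-cycle control defect. Growth inhibition was scored against vehicle-treated controls.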

[6] = NCI Yeast Anticancer Drug Screen. Data for the mlh1 rad18 strain (AID 175); details: S. cerevisiae mlh1 rad18 strain growth inhibition; at 50.0 µM; stronger effect = higher value
Procedure, shortened: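 Genetically defined yeast (DNA repair-deficient) exposed to compounds; growth inhibition determined relative to vehicle.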

Measured: growth inhibition

O=C(O)C1(O)C[C@@H](O)C(O)[C@H](O)C1 (stereo partly specified)
inactive: [1] 4.9% and -19.3% | [2] 0.15% and -14.2% | [3] -3.65% and -30.1% | [4] 21.2% and 23.8% | [5] -4.65% and -2.35% | [6] 3.6% and -2.65%

O=C1CC2(CC=CCC23OCCO3)CC(CI)O1 (stereo unspecified)
inactive: [1] -14.1% and 7.75% | [2] -8.25% and -1.25% | [3] 3.1% and 24.8% | [4] 5.9% and 5.1% | [5] -10.2% and 10.9% | [6] 10.7% and 9.55%

CC(C)(C)c1cc([N+](C)(C)C)cc(C(C)(C)C)n1
inactive: [1] 1.6% and 19.6% | [2] -5.3% and 8.25% | [3] 1.05% and 14.8% | [4] 2.3% and -16.7% | [5] 20.6% and -2.05% | [6] 6.3% and -5.55%

O=c1[nH]c2[nH]c(=S)[nH]c(=S)c2[nH]1
inactive: [1] -19.7% and 13.8% | [2] 8.45% and -2.5% | [3] -17.5% and -4.85% | [4] 13.8% and -41.7% | [5] -24.7% and -10.8% | [6] -20.1% and -0.3%

OC1C(O)C2(c3ccccc3)OC1(c1ccccc1)c1ccccc12 (stereo unspecified)
inactive: [1] 13.2% and 7.35% | [2] -5.9% and -2.35% | [3] -5.8% and -5.6% | [4] 4.35% and 2% | [5] -0.25% and -1% | [6] -13.5% and -9.9%

CC(C)C1C=C2CCC3C(C)(C(=O)O)CCCC3(C)C2CC1 (stereo unspecified)
inactive: [2] 68.2% and 58.1% | [3] 22.8% and 48% | [5] 65.2% and 44.9%
73.7% (active) and 65.3% (inactive): [4]
81.7% (active) and 49.9% (inactive): [6]
79.6% (active) and 46.2% (inactive): [1]

C=CCSC1=NC(=O)C(CCCC)C(=O)N1C (stereo unspecified)
inactive: [1] 7.75% and -1.7% | [2] 2.65% and 7.25% | [3] 4.25% and 6.3% | [4] -35.5% and -24.9% | [5] -22% and 7.5% | [6] 10.8% and 7.5%

CC(C(=O)O)C(=O)O.[NH-]C1CCCCC1[NH-].[Pt+2]
inactive: [1] 8.5% and 16.2% | [2] 6.7% and 5.2% | [3] -11.1% and -3.45% | [4] 11.2% and -0.05% | [5] 20.4% and 21.3% | [6] 32.3% and 34.4%

CCCCCCC1OCC(CC)C(CCC)O1 (stereo unspecified)
inactive: [1] 24.4% and 2% | [2] 23.6% and 6.9% | [3] 17.1% and -6.05% | [4] -12.2% and -9.7% | [5] 17.2% and 15.2% | [6] 30.4% and -9.4%

CCCCNC(=S)NCCCC
inactive: [1] -6.45% and -1.4% | [2] 9.9% and 8% | [3] -11% and 19.2% | [4] -32% and -17.5% | [5] 1.15% and -4.35% | [6] -2.4% and 17.3%

N=C(N)SCCc1ccccn1
inactive: [1] -30.3% and -8.8% | [2] -27.9% and -24.2% | [3] -35.1% and -28% | [4] -16.1% and -19.4% | [5] -44% and -39.1% | [6] -18.4% and -1.55%

CCOC(=O)C1=C(C)NC(=O)NC1c1ccccc1 (stereo unspecified)
inactive: [1] 9.5% and -7% | [2] 15.1% and -20.2% | [3] -0.15% and 4.45% | [4] -19.1% and 6.95% | [5] -0.9% and 15.2% | [6] 35.9% and -8.4%

CC(=O)Nc1ccc(C=O)cc1
inactive: [1] 13.1% and 25.1% | [2] 3.5% and 19.1% | [3] 14.8% and 24.1% | [4] -18.1% and 8.75% | [5] -4.15% and -9.2% | [6] 4.9% and 28%

CC(C)(C)OC(=O)C1CCON1C1OC(C(O)CO)C2OC(C)(C)OC21 (stereo unspecified)
inactive: [1] -3.45% and 48.1% | [2] 7.85% and 43% | [3] 2.4% and 57.9% | [4] -8.25% and 19% | [5] 13.2% and 38.5% | [6] 10.8% and 59.4%

O=C(NCc1ccccc1)C1C(=O)C(=O)N(Cc2ccccc2)C1=O (stereo unspecified)
inactive: [1] -29.4% and 4.55% | [2] -22.6% and 0.8% | [3] -12.2% and -8.45% | [4] 2% and 14% | [5] -8.8% and -3.45% | [6] -36% and 2.6%

CC(=O)c1c(-c2cccc3ccccc23)c(C#N)c(=S)n(C2OC(CO)C(O)C(O)C2O)c1-c1ccccc1 (stereo unspecified)
inactive: [1] 21.2% and 31.6% | [2] 17.9% and -8.45% | [3] 42.1% and 34.2% | [4] 25.7% and 23.8% | [5] 34.9% and 12.3% | [6] 21.6% and 24.7%

CCOc1ccc(C(C)=O)cc1
inactive: [1] 10.7% and -0.6% | [2] 5.25% and 3.75% | [3] 5.85% and 3.85% | [4] 10.9% and 1.45% | [5] 5.5% and 3.65% | [6] -2.05% and -7.45%

O=C(NS(=O)(=O)c1ccccc1)OCc1ccccc1
inactive: [1] 4.65% and -18.1% | [2] -11.8% and -4.35% | [3] -14.8% and -15.3% | [4] -22.2% and -31.8% | [5] 16.7% and 24.8% | [6] -6.1% and 6.1%

O=C(NNC(=S)NC1OC(CO)C(O)C(O)C1O)c1cccc(C(=O)NNC(=S)NC2OC(CO)C(O)C(O)C2O)n1 (stereo unspecified)
inactive: [1] 1.45% | [2] 19.9% and -22.6% | [3] 31.4% and 25.2% | [4] 21.4% and 7.8% | [5] 17.1% and 8.4% | [6] 27.4% and 14.9%

CC(=O)c1c(-c2ccc(Cl)cc2)c(C#N)c(=S)n(C2OC(CO)C(O)C(O)C2O)c1-c1ccccc1 (stereo unspecified)
inactive: [1] 5.1% and 4.5% | [2] 1.95% and 6.1% | [3] 28.1% and 34.5% | [4] 33.1% and -7.6% | [5] -2.95% and 39.5% | [6] 56.6% and 15.9%

CCCOC(=O)c1ccc(OCC)cc1
inactive: [1] 22.4% and -20.6% | [2] 8.2% and -9.8% | [3] 12.6% and 3.1% | [4] -8% and -42.6% | [5] -11.2% and -16.6% | [6] 15.2% and -23.6%
